Legend:
Assay in all cases: DAPPL (digital affinity profiling via proximity ligation, sequencing); 10 mM Tris-HCl pH 7.5, 50 mM NaCl, 1 mM DTT, 4% glycerol, room temperature, 30 min; GST-TFs on glutathione beads, 16-mer random dsDNA library, 0.1% formaldehyde crosslink after washing; high values mean tight binding
FEV = target: T1, FEV (Homo sapiens, UniProt Q99581 1-238); settings: protein: recombinant; tags: N-terminal GST; dsDNA, one strand shown
T1 sequence: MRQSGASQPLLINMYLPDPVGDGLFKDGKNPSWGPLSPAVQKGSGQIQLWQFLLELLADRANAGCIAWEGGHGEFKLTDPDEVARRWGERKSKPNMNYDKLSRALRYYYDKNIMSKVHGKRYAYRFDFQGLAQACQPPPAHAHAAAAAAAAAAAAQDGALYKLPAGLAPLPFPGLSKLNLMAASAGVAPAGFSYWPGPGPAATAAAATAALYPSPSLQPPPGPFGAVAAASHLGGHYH
Method in brief: (§1)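 The binding signal reported is, for every hexamer, its read frequency for a factor over its read frequency for the tag-only sample. Reads came from pools of yeast-expressed, GST-fused human transcription factors on glutathione beads, barcoded with DNA and mixed with that sample, which were incubated with 200 nmole of a random double-stranded 16-mer DNA library in Tris/NaCl/DTT/glycerol buffer at room temperature for 30 min. After washing, the pools were crosslinked with 0.1% formaldehyde, proximity-ligated with BsaI/T4 ligase for 1 h at 37 °C, PCR-amplified and sequenced on an Illumina NextSeq500.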

ETV5 = ETV5 (Homo sapiens, UniProt P41161 1-510); settings: protein: recombinant; tags: N-terminal GST; dsDNA, one strand shown
Sequence of ETV5 (P41161 whole entry): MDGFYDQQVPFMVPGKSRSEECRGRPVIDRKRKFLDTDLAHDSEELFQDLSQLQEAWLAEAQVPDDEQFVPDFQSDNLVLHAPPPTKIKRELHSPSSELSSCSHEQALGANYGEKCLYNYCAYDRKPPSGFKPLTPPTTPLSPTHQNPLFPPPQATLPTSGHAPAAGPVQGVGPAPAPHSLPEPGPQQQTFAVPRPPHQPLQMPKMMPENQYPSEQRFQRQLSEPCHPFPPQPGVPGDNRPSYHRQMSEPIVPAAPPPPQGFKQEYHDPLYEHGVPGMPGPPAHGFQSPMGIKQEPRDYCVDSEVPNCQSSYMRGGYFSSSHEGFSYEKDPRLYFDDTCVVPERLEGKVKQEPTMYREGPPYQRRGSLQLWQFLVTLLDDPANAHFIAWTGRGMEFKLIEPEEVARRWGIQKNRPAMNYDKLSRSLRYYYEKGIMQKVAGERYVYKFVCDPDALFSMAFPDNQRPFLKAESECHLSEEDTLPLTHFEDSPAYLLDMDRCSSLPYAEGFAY
Method in brief: as §1

HSF1 = HSF1 (Homo sapiens, UniProt Q00613 1-529); settings: protein: recombinant; tags: N-terminal GST; chain copies: 3; dsDNA, one strand shown
Sequence of HSF1 (Q00613 whole entry): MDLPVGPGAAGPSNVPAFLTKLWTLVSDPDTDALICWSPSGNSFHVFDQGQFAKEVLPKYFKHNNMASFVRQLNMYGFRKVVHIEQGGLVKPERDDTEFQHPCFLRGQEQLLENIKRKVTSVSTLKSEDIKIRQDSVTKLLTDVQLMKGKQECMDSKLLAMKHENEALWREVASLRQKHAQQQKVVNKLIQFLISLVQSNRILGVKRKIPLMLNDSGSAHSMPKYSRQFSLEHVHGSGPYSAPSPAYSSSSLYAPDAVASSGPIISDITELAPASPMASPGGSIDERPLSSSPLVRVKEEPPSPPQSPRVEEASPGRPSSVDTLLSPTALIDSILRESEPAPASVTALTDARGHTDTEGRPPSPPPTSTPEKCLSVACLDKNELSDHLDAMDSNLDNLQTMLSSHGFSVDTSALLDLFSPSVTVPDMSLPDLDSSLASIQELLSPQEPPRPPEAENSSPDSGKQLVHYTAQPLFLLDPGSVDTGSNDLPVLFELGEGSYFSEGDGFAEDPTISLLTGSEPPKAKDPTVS
Method in brief: as §1

SPIC = target: T2, SPIC (Homo sapiens, UniProt Q8N5J4 1-248); settings: protein: recombinant; tags: N-terminal GST; dsDNA, one strand shown
T2 sequence: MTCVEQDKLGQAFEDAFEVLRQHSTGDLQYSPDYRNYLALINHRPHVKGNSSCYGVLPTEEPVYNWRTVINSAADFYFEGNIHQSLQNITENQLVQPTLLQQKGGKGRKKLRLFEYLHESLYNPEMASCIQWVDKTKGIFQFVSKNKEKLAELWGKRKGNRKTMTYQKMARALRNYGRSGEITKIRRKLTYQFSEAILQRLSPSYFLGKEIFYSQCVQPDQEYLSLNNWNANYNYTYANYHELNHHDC
Method in brief: as §1

ELF4 = ELF4 (Homo sapiens, UniProt Q99607 1-663); settings: protein: recombinant; tags: N-terminal GST; dsDNA, one strand shown
Sequence of ELF4 (Q99607 whole entry): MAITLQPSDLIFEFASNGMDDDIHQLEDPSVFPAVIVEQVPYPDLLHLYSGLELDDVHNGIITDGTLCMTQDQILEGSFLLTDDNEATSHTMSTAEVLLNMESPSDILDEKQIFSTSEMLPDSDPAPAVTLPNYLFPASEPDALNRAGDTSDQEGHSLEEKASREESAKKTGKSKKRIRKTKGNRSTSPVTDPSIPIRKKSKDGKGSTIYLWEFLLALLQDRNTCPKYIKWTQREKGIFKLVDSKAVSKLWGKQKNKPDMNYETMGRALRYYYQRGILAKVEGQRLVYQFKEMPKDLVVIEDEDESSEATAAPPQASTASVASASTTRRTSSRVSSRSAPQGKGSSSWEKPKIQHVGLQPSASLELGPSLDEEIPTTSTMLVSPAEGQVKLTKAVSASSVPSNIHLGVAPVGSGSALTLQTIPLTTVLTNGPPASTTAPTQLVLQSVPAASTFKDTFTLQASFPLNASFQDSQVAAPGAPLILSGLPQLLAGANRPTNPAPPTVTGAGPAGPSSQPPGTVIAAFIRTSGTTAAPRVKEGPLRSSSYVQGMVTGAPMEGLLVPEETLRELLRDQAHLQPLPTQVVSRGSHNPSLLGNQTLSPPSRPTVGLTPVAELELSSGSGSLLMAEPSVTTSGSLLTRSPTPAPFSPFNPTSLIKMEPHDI
Method in brief: as §1

ETV2 = target: T3, ETV2 (Homo sapiens, UniProt O00321 1-342); settings: protein: recombinant; tags: N-terminal GST; dsDNA, one strand shown
T3 sequence: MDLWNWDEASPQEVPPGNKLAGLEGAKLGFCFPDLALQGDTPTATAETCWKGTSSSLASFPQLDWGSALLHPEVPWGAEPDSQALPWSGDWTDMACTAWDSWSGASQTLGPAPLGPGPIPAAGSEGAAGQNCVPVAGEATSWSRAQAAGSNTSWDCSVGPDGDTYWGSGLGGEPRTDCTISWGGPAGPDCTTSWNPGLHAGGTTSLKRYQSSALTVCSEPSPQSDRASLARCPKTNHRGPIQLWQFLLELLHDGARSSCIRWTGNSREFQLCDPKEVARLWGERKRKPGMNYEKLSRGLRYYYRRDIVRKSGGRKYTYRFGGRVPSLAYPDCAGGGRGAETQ
Method in brief: as §1

ELF3 = target: T4, ELF3 (Homo sapiens, UniProt P78545 1-371); settings: protein: recombinant; tags: N-terminal GST; dsDNA, one strand shown
T4 sequence: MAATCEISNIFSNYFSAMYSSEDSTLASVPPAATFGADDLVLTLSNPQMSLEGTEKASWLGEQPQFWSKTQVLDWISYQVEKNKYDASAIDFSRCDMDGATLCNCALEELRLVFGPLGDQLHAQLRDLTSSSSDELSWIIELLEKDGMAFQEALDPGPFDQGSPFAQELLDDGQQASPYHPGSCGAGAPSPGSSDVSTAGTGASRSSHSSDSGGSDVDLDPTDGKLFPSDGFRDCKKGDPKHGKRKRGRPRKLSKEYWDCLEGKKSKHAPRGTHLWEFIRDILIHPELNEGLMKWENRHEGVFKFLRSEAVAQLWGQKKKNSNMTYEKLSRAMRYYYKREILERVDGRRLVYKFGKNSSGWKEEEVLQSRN
Method in brief: as §1

CRX = CRX (Homo sapiens, UniProt O43186 1-299); settings: protein: recombinant; tags: N-terminal GST; dsDNA, one strand shown
Sequence of CRX (O43186 whole entry): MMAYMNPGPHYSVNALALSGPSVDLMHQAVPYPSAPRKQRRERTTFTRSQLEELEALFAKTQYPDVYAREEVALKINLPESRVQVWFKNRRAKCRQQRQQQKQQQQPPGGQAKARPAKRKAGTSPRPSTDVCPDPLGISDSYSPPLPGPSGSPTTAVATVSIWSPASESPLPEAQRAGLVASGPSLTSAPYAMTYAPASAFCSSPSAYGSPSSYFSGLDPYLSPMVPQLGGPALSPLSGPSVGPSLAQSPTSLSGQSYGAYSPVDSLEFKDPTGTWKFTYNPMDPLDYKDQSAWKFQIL
Method in brief: as §1

ETV1 = ETV1 (Homo sapiens, UniProt P50549 1-477); settings: protein: recombinant; tags: N-terminal GST; dsDNA, one strand shown
Sequence of ETV1 (P50549 whole entry): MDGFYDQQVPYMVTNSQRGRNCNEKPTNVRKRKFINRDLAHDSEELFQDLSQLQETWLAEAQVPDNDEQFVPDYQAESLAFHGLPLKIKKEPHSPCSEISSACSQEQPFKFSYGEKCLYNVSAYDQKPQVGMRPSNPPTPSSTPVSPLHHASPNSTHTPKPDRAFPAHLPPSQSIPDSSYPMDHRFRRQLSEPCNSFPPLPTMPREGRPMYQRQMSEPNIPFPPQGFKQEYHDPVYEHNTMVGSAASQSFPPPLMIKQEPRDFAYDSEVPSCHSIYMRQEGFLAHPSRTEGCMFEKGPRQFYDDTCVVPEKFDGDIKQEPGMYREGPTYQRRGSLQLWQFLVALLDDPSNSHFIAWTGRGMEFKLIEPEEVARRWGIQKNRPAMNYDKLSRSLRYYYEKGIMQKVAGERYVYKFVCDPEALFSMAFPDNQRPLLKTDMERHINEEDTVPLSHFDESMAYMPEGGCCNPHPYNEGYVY
Method in brief: as §1

ERF = target: T5, ERF (Homo sapiens, UniProt P50548 1-548); settings: protein: recombinant; tags: N-terminal GST; dsDNA, one strand shown
T5 sequence: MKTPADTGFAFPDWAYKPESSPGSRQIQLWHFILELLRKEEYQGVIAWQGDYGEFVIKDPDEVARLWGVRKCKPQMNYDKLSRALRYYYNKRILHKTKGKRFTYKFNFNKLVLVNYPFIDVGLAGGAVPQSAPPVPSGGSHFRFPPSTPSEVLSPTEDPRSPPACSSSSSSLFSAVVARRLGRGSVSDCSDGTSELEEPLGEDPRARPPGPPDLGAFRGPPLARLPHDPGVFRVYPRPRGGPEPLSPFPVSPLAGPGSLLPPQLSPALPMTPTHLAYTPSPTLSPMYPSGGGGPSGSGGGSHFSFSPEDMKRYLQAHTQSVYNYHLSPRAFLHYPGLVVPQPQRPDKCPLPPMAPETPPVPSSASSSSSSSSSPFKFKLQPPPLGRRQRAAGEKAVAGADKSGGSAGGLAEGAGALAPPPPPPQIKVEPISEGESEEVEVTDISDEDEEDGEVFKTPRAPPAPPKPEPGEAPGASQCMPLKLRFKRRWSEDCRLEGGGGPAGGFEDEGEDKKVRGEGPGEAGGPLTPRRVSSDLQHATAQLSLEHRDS
Method in brief: as §1

ETV3L = target: T6, ETV3L (Homo sapiens, UniProt Q6ZN32 1-361); settings: protein: recombinant; tags: N-terminal GST; dsDNA, one strand shown
T6 sequence: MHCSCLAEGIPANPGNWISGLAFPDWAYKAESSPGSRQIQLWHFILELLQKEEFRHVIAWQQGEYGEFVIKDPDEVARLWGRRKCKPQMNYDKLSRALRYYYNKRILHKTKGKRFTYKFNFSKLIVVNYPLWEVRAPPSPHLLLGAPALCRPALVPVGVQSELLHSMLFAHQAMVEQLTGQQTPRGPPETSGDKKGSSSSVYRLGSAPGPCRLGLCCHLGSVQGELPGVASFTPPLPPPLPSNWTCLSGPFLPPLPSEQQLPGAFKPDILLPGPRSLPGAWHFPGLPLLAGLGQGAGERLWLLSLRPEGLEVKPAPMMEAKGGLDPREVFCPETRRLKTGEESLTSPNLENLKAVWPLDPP
Method in brief: as §1

ETS2 = target: T7, ETS2 (Homo sapiens, UniProt P15036 1-469); settings: protein: recombinant; tags: N-terminal GST; dsDNA, one strand shown
T7 sequence: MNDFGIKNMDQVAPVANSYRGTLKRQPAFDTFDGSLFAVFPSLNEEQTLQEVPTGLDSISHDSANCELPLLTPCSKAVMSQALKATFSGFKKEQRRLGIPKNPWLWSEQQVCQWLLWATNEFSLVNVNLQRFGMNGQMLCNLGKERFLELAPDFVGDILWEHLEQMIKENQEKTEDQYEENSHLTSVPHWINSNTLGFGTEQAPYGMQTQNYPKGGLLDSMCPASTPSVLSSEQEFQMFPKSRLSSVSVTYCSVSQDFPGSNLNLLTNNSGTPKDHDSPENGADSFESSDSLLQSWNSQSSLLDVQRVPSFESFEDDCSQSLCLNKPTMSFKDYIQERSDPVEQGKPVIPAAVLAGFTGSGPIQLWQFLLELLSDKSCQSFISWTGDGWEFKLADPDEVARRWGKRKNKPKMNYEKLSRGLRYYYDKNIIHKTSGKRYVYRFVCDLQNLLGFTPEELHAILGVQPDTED
Method in brief: as §1

SPDEF = target: T8, SPDEF (Homo sapiens, UniProt O95238 1-335); settings: protein: recombinant; tags: N-terminal GST; dsDNA, one strand shown
T8 sequence: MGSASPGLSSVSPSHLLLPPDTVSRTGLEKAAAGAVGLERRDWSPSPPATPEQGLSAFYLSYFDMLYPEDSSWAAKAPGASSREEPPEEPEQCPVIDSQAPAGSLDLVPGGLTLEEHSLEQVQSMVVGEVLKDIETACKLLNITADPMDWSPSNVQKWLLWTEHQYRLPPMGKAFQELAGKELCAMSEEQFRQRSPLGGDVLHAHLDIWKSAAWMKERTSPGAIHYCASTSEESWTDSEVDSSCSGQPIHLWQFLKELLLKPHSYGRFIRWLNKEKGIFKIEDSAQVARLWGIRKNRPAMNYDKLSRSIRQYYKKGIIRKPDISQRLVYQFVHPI
Method in brief: as §1

ETV7 = target: T9, ETV7 (Homo sapiens, UniProt Q9Y603 1-341); settings: protein: recombinant; tags: N-terminal GST; dsDNA, one strand shown
T9 sequence: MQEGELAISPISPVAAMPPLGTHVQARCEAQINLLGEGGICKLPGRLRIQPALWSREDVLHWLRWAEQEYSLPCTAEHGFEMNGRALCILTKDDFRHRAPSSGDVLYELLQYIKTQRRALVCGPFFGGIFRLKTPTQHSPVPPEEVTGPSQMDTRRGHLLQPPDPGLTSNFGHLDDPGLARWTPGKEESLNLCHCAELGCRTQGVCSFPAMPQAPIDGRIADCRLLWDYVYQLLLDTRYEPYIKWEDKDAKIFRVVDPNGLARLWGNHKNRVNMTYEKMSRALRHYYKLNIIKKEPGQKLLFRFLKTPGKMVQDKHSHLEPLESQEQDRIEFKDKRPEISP
Method in brief: as §1

ELF5 = target: T10, ELF5 (Homo sapiens, UniProt Q9UKW6-2 1-255); settings: protein: recombinant; tags: N-terminal GST; dsDNA, one strand shown
T10 sequence: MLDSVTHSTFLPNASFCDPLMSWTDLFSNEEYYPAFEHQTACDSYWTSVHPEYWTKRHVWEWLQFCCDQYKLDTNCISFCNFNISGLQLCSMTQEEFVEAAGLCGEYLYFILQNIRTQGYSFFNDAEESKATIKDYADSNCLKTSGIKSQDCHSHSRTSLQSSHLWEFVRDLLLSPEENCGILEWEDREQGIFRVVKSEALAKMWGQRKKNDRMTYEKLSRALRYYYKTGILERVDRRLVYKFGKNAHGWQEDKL
Method in brief: as §1

ETV3 = target: T11, ETV3 (Homo sapiens, UniProt P41162-2 1-143); settings: protein: recombinant; tags: N-terminal GST; dsDNA, one strand shown
T11 sequence: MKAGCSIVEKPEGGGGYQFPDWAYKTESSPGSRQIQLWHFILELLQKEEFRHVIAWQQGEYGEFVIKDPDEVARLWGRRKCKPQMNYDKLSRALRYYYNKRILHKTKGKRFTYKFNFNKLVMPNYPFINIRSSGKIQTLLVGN
Method in brief: as §1

ETV6 = ETV6 (Homo sapiens, UniProt P41212 1-452); settings: protein: recombinant; tags: N-terminal GST; dsDNA, one strand shown
Sequence of ETV6 (P41212 whole entry): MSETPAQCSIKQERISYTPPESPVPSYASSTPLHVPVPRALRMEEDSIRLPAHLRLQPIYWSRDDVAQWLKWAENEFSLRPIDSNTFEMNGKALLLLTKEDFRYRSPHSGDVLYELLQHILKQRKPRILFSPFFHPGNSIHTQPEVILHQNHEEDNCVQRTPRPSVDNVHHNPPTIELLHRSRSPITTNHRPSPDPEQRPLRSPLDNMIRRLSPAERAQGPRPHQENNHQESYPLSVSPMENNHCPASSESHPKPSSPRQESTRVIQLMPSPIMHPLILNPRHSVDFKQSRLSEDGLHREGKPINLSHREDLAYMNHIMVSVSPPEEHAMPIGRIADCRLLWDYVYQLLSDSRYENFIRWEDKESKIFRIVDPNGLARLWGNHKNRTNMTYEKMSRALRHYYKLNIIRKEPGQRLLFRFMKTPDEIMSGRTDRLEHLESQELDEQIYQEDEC
Method in brief: as §1

Sequence: TGATTC
- binding signal (FEV): 1.03 fold enrichment (6-mer frequency, TF over GST control)
- binding signal (ETV5): 1.1 fold enrichment (6-mer frequency, TF over GST control)
- binding signal (HSF1): 1.18 fold enrichment (6-mer frequency, TF over GST control)
- binding signal (SPIC): 1.11 fold enrichment (6-mer frequency, TF over GST control)
- binding signal (ELF4): 1.07 fold enrichment (6-mer frequency, TF over GST control)
- binding signal (ETV2): 1.03 fold enrichment (6-mer frequency, TF over GST control)
- binding signal (ELF3): 1.12 fold enrichment (6-mer frequency, TF over GST control)
- binding signal (CRX): 1.12 fold enrichment (6-mer frequency, TF over GST control)
- binding signal (ETV1): 1.18 fold enrichment (6-mer frequency, TF over GST control)
- binding signal (ERF): 1.07 fold enrichment (6-mer frequency, TF over GST control)
- binding signal (ETV3L): 1.09 fold enrichment (6-mer frequency, TF over GST control)
- binding signal (ETS2): 1.06 fold enrichment (6-mer frequency, TF over GST control)
- binding signal (SPDEF): 1.04 fold enrichment (6-mer frequency, TF over GST control)
- binding signal (ETV7): 1.13 fold enrichment (6-mer frequency, TF over GST control)
- binding signal (ELF5): 1.03 fold enrichment (6-mer frequency, TF over GST control)
- binding signal (ETV3): 1.15 fold enrichment (6-mer frequency, TF over GST control)
- binding signal (ETV6): 1.06 fold enrichment (6-mer frequency, TF over GST control)

Source: article PMC7862700, “An all-to-all approach to the identification of sequence-specific readers for epigenetic DNA modifications on cytosine”
